Experimental findings from PubChem BioAssay (NCI) are described below.

This is part of a sample that, as a whole, favours compounds with a hit. Of some 83,000 tested, about 20% had one in any assay.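 Testing used 96-well plates and a 48-hour single-concentration exposure. Example: -40 means 40% of the starting cells died.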 Values without a mark were called inactive. Activity calls are given as the source filed them. The calls were made as follows: active = growth percent below 10; inactive = the rest.

In the assay the test system is RXF 393 renal. The experiment in a line: NCI-60 one-dose screen, 48 h (100 = growth as untreated, 0 = no growth, -100 = all killed). Conditions: 10 µM unless noted.
Regarding `O=C(/C=C/c1ccc(Cl)cc1)c1ccc(NC(=O)N2CCN(c3cc4c(cc3F)c(=O)c(C(=O)O)cn4C3CC3)CC2)cc1`, the growth is 97.9%.
The value for `O=C(/C=C(/C=C/c1csc2ccccc12)OB(F)F)/C=C/c1csc2ccccc12` was -28.4% (active).
On to `CN1CCN(C(=O)[C@]23CCC(C)(C)C[C@H]2C2=CC[C@@H]4[C@@]5(C)C/C(=C/c6cccnc6)C(=O)C(C)(C)[C@@H]5CC[C@@]4(C)[C@]2(C)CC3)CC1`, for which the growth is 64.9%.
Turning to `CC1=CCC(OC(=O)C(C)(O)CCC(O)(C(=O)OC2(C)C=CC(O)(C(C)C)CC2)C(C)C)(C(C)C)CC1` (stereo not drawn), the growth was 98.5%.
Then `NC1=NN=C(N)C1=Cc1cc2ccccc2n2nnnc12`, with 110%.
Take `COc1ccc(NC(N)=NCCCOc2ccc(F)cc2)cc1`: the growth is 104%.
For the compound `O=C1c2ccc3c4c(ccc(c24)C(=O)N1CCCNCc1ccccc1)C(=O)N(CCCNCc1ccccc1)C3=O`, the growth is -88.8% (active).
Then `O=C(NCCNc1nccc(-c2c(-c3cccc(F)c3)nc3sccn23)n1)c1ccc(Cl)cc1`, with 72.9%; and `C=C1C(=O)O[C@H]2[C@H]1CC/C(COC(=O)NCCc1c[nH]c3ccc(OC)cc13)=C\CC[C@@]1(C)O[C@@H]21`, with -81.7% (active).
As to `COc1cc(CC(=O)c2ccc(O)c(OC)c2)ccc1O`, the growth was 102%.
`CCN(CC)c1ccc(/C=N/NC(=O)CSc2nc3ccccc3c(=O)n2CCc2ccc(S(N)(=O)=O)cc2)c(O)c1`: the growth is 44.1%.
Consider `Cc1ccc(-n2c3c(c(-c4ccccc4)c2-c2ccccc2)C2=NCCN2C=N3)cc1`, for which the growth is 101%.
Take `CN1CCN(C(=O)[C@]23CCC(C)(C)C[C@H]2C2=CC[C@@H]4[C@@]5(C)C/C(=C/c6ccncc6)C(=O)C(C)(C)[C@@H]5CC[C@@]4(C)[C@]2(C)CC3)CC1`: the growth is 27.6%.
Turning to `C=C(C)[C@@H]1CC[C@]2(C(=O)N3CCN(C)CC3)CC[C@]3(C)[C@H](CC[C@@H]4[C@@]5(C)C/C(=C/c6cccnc6)C(=O)C(C)(C)[C@@H]5CC[C@]43C)[C@@H]12`, the growth is 52.2%.
The value for `N/C(=N\C(N)=N\c1nc2ccccc2s1)c1cccc(Cl)c1` was 115%; that for `CCOC(=O)Nc1ccc(-c2ccc3c(c2)NC(=O)/C3=C\c2ccc[nH]2)cc1` was 112%; that for `CCNC(=O)Oc1ccc(/C(=C(\C)c2ccccc2)c2ccc(OCCN(CC)CC)cc2)cc1` was 70.6%.
With `CCOC(=O)/C(C#N)=C1/NNC(=Nc2cccnc2)S1`, the growth is 110%.
As for `COc1cccc(-c2nc3occn3c2-c2ccnc(NCCCNS(=O)(=O)c3ccc(C(F)(F)F)cc3)n2)c1`, the growth was 79.6%.
Regarding `CC(=O)Nc1ccc(-n2cnc3cc(-c4ccc(OCCN5CCCCC5)cc4)ccc32)cc1`, the growth was 80.4%.
In the case of `Cn1ccnc1C(=O)/C=C/c1ccc(CC(=O)Nc2ccc(Cl)cc2)cc1`, the growth was 17.9%.
Take `C=CCN1C(=O)/C(=C/C(=O)OC)S/C1=N\NC(=O)c1cc2ccc1/C=C\c1ccc(cc1)/C=C\2`: the growth is 94.8%.
As to `COc1ccc(/C=C(\C#N)n2nc3cccc(F)c3n2)cc1`, the growth was 104%.
Consider `N/C(=N\C(N)=N\c1nc2ccccc2s1)c1cnccn1`, for which the growth was -43% (active).
Regarding `Cc1c(C(=O)NCCC(=O)NO)sc2ncnc(Nc3ccc(NC(=O)Nc4cccc(C(F)(F)F)c4)cc3)c12`, the growth was 104%.
Then `O=C(Nc1ccc(-c2ccc3c(c2)NC(=O)/C3=C\c2ccc[nH]2)cc1)NC1CC1`, with 99.1%; and `S=c1cc(S)c2cc(Br)ccc2[nH]1`, with 111%.
As for `CCCCOc1ccc(/C=N/Nc2cc(C)nc3ccc(Br)cc23)cc1`, the growth was -72% (active).
On to `N/C(=N\C(N)=N\c1nc2ccccc2s1)c1ccnc(Br)c1`, for which the growth is 15.7%.
In the case of `COc1cc(NC(C)CCCNC(=O)CCC(=O)NCCCNCCCCCCCCNCCCNC(=O)CCC(=O)NCCCC(C)Nc2cc(OC)cc3cccnc23)c2ncccc2c1` (stereo not drawn), the growth is 67.9%.
Consider `COc1cc2nc(-c3ccc(C(F)(F)F)cc3)cc(OCCCN3CCOCC3)c2cc1OC`, for which the growth was 14.5%.
Take `O=C(Cn1c[n+](CC(=O)c2ccc(-c3ccccc3)cc2)c2ccccc21)Nc1cccc2cccnc12`: the growth was 83.7%.
For the compound `CC(Oc1ccc(C(=O)O)cc1C(F)(F)F)c1ccc(Oc2ccccc2)cn1` (stereo not drawn), the growth is 95.8%.
`O=C(Nc1ccc(F)cc1)Nc1ccc(NC(=O)c2cc(Cl)nc3ccccc23)cc1`: the growth is 86.9%.
`O=C(CCN1CCCC1)Nc1ccc2c(Nc3ccc(F)cc3)c3ccccc3nc2c1`: the growth is 7.89% (active).
Consider `CC(Sc1nc2ccccc2c(=O)n1CCc1ccc(S(N)(=O)=O)cc1)C(=O)Nc1ccc(Cl)cc1` (stereo not drawn), for which the growth is 72.4%.
On to `O=C(N/N=C/c1cc2ccccc2n2nnnc12)Nc1ccccc1`, for which the growth is 103%.
Turning to `CC1(C)CC(=O)C2=C(C1)N(c1ccc(F)cc1F)C(N)=C(C#N)C2c1cc(Br)ccc1F` (stereo not drawn), the growth was 103%.
